The source of these data is PubChem BioAssay (NCATS).

Where “and” joins values, the source holds several entries; their conditions need not be identical. Identical values can stand only once. Results filed as inconclusive are left out. Calls of active or inactive are those of the source. Unless noted, calls follow the shape of the dose curve; as a rule, active = well fitted curve in the direction sought with a large enough effect; inconclusive = small, poorly fitted or top-dose-only effect, or another doubt; inactive = no such curve, though single readings can be large; an effect the other way counts as inactive or inconclusive.

In test [1] the target is Cytochrome P450 2C9 (Homo sapiens) (UniProt P11712). Description: Cytochrome P450 family 2 subfamily C member 9 (CYP2C9) small molecule antagonists: luciferase biochemical (cell-free) qHTS assay (AID 1645842; active = well fitted curve in the direction sought with a large enough effect in the repeat runs; an effect the other way counts as inactive or inconclusive; also: nearly all actives have a fitted effect of over 55% in size; also: potency is read from the fitted curve at half-maximal effect). The following applies: P450-Glo CYP2C9 enzyme assay, luciferin luminescence; series mostly up to 57.4 µM. The method in brief:
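P450-Glo CYP2C9 system: proluciferin substrate with enzyme in mix containing 0.4% BSA, 10 min at room temperature, then NADPH regeneration solution added and incubated 1 h at 37C. Detection reagent stopped reaction; luminescence read after 20 min as RLU.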
A general note: Quantitative high-throughput screening tests each substance at several concentrations.

Test [2] can be described thus: Primary qHTS for inhibitors of nuclear receptor binding SET domain protein 2 (NSD2) in an isogenic RCH-ACV NSD2 p.E1099K mutant (9B) (AID 1645876). Also: nearly all actives have a fitted effect of over 70% in size. Also: potency is read from the fitted curve at half-maximal effect. To be noted: RCH-ACV NSD2 E1099K (9B) viability, CellTiter-Glo, 72 h; series mostly up to 44.9 µM.
Test [3] in a line: Primary qHTS for inhibitors of nuclear receptor binding SET domain protein 2 (NSD2) in an RCH-ACV wild type WT cells (2C) (AID 1645877). Also: nearly all actives have a fitted effect of over 70% in size. Also: potency is read from the fitted curve at half-maximal effect. The following applies: RCH-ACV (leukaemia line) NSD2 WT (2C) viability, CellTiter-Glo, 72 h; series mostly up to 44.9 µM.
Test [4] has as its target N-terminal Xaa-Pro-Lys N-methyltransferase 1 (Homo sapiens) (UniProt Q9BV86). Description: Confirmatory qHTS for Inhibitors of N-terminal methyltransferase 1 (NTMT1): MTaseGlo Assay (AID 1645874). Also: potency is read from the fitted curve at half-maximal effect; nearly all actives have a fitted effect of over 65% in size. To be noted: NTMT1 enzyme, MTase-Glo SAH luminescence; series mostly up to 100 µM. The method in brief: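 Room-temperature NTMT1 reaction, 30 min, with 100 uM SAM and 1 uM SPKRIA substrate; enzyme 125 nM. Read-out: MTase-Glo luminescence, normalized to no-enzyme and DMSO controls.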

The target in test [5] is Catechol O-methyltransferase (Homo sapiens) (UniProt P21964). Description: Confirmatory Screen for Target Class Profiling of Small Molecule Inhibitors of Methyltransferases (AID 1745852). The following applies: MTase-Glo luminescence, SAH detection, recombinant enzyme; measured here: COMT max response; stronger effect = lower value.
Sequence of Catechol O-methyltransferase (Homo sapiens) (P21964 whole entry, looked up): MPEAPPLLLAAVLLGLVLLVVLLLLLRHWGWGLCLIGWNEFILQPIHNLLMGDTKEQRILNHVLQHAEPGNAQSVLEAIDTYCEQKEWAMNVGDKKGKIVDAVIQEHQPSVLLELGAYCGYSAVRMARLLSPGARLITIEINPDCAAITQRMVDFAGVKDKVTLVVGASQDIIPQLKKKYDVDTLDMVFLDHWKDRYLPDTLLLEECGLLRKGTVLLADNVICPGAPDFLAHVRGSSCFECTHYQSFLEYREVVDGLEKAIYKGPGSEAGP

Sequence of Cytochrome P450 2C9 (Homo sapiens) (P11712 whole entry, looked up): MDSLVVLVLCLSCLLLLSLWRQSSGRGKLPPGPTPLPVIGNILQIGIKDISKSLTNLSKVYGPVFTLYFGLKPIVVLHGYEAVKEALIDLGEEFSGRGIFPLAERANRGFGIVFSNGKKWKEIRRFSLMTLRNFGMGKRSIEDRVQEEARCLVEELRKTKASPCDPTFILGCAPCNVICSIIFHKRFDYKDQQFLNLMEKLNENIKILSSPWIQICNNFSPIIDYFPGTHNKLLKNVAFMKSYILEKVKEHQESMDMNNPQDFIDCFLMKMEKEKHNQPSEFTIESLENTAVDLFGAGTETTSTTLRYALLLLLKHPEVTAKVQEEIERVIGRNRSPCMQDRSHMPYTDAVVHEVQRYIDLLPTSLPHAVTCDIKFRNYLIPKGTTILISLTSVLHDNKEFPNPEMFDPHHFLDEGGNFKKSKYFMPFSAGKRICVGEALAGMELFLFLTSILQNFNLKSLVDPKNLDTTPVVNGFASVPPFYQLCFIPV
Sequence of N-terminal Xaa-Pro-Lys N-methyltransferase 1 (Homo sapiens) (Q9BV86 whole entry, looked up): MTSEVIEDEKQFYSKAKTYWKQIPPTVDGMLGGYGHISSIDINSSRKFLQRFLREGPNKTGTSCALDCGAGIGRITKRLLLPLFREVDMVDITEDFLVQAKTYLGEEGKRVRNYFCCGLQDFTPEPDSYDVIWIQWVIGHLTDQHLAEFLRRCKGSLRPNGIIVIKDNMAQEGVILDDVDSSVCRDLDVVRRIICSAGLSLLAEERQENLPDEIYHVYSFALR

For the compound `CC(C)c1nnc(-c2ccc(-c3ccccc3)nc2)n1-c1cccc2nonc12`, in test [1], the Potency was 13.5 µM (active). Besides, the Potency result in test [2] and in test [3] was “inactive” in each case.

As to `CCN1CCN(Cc2ccc(Nc3ncc(F)c(-c4cc(F)c5nc(C)n(C(C)C)c5c4)n3)nc2)CC1`, in test [1], the Potency entry is “inactive”. The Potency in test [4] was 20 µM (active); in test [2], 728 nM (active) and 468 nM (active); in test [3], 649 nM (active) and 417 nM (active). In addition, the activity in test [5] is -78.7%.

For `Cc1cc(Nc2ccc(NC(=O)c3ccc(Nc4ccnc5ccccc45)cc3)cc2)nc(N)n1`, in test [1], the Potency result was “inactive”. For the same compound, the Potency is 1830 nM (active) in test [2] and 817 nM (active) in test [3]. For the same compound, the activity in test [5] was -15.9%.

For `CCCC1(c2ccccc2)NC(=O)N(CC(=O)N(C)Cc2c(F)cccc2Cl)C1=O` (centres undefined), the Potency in test [1] was 12 µM (active). Also, the Potency result in test [2] and in test [3] was “inactive” in each case.

Take `COc1cc(C(=O)NC2CCN(C)CC2)ccc1Nc1ncc2c(n1)N(C1CCCC1)CC(F)(F)C(=O)N2C`: the Potency result in test [1] was “inactive”. In addition, the Potency was 20.5 nM (active) in test [2] and 32.5 nM (active) in test [3]. Moreover, the activity in test [5] is -24%.

For the compound `CC(C)Oc1ccc(C(=O)NC(CNC(=O)CN(C)C)Cc2ccc(-c3cn4cccc(C(C)O)c4n3)cc2)cc1Cl` (centres undefined), the Potency in test [1] is 13.5 µM (active); in test [2], 163 nM (active); in test [3], 64.9 nM (active).

For the compound `COC(=O)N[C@@H](C)CNc1nccc(-c2cn(C(C)C)nc2-c2cc(Cl)cc(NS(C)(=O)=O)c2F)n1`, the Potency result in test [1] and in test [2] was “inactive” in each case.

Regarding `O=C(CSc1nc2c(c(=O)n1-c1ccccc1)SCC2)Nc1ccc(-c2ccccc2)cn1`, the Potency is 0.379 µM (active) in test [1], 36.5 nM (active) in test [2] and 32.5 nM (active) in test [3].

Turning to `C#CCN(Cc1cc2c(=O)n(C)c(CN3CCN(C)CC3)nc2cc1Cl)c1ccc(C(=O)NCc2cccnc2)cc1`, the Potency in test [1] was 12 µM (active). Also, the Potency entry in test [2] and in test [3] was “inactive” in each case.

In the case of `CC(=O)N1CCN(Cc2ccc([C@H](C)Nc3nccc(N4C(=O)OC[C@@H]4C(C)C)n3)cc2)CC1`, the Potency in test [1] was 23.9 µM (active). Besides, the Potency result in test [2] is “inactive”.

For `O=C(NCc1cccc(O)c1)c1cc2cc(F)ccc2[nH]1`, the Potency is 13.5 µM (active) in test [1], 18300 nM (active) in test [2] and 20500 nM (active) in test [3].

For the compound `Cc1cc(Nc2cc(N3CCN(C)CC3)nc(/C=C/c3ccccc3)n2)n[nH]1`, in test [1], the Potency result was “inactive”. Further, the Potency in test [2] was 728 nM (active) and 934 nM (active); in test [3], 649 nM (active) and 742 nM (active).

Regarding `O=C(Nc1ccc(Cl)cc1F)c1ccccc1O`, the Potency in test [1] was 9.52 µM (active).

As for `COc1ccc(Cl)c(Nc2nc3ccccc3nc2NS(=O)(=O)c2cccc(NC(=O)C(C)(C)N)c2)c1`, the Potency in test [1] is 2.68 µM (active); in test [2], 3.65 µM (active) and 5.9 µM (active); in test [3], 4.09 µM (active) and 8.33 µM (active).

`COC(=O)N(C)c1c(N)nc(-c2nn(Cc3ccccc3F)c3ncccc23)nc1N`: the Potency in test [1] was 23.9 µM (active). Also, the Potency result in test [2] and in test [3] was “inactive” each time.

With `c1cc(Nc2cc(C3CC3)[nH]n2)nc(Nc2ccc3nc[nH]c3c2)n1`, the figures for the Potency in test [1], in test [2] and in test [3] were 9.52 µM (active), 417 nM (active) and 468 nM (active), respectively.

Regarding `Cc1nc2ccc(Oc3ccc(F)cc3)cc2c(=O)n1C[C@H]1CCCN(C(C)C)C1`, in test [1], the Potency entry was “inactive”.

As to `NC[C@@](O)(c1ccc(Cl)cc1)c1ccc(-c2cn[nH]c2)cc1`, the Potency in test [1] was 1.2 µM (active); in test [2], 6.49 µM (active) and 5.25 µM (active); in test [3] it was 4.59 µM (active) and 4.68 µM (active). Further, in test [5], the activity stood at 1.95%.

Turning to `Cc1nc(Nc2n[nH]c3c2CN(C(=O)NC(CN(C)C)c2ccccc2)C3(C)C)c2sccc2n1` (centres undefined), the Potency in test [1] was 13.5 µM (active); in test [2] it was 6.5 nM (active); in test [3], 5.2 nM (active).

Consider `COc1ccc(C2=N[C@@H](c3ccc(Cl)cc3)[C@@H](c3ccc(Cl)cc3)N2C(=O)N2CCNC(=O)C2)c(OC(C)C)c1`, for which, in test [1], the Potency entry is “inactive”. In addition, the Potency in test [2] was 3650 nM (active); in test [3], 1630 nM (active).

Consider `CCCCNc1ncc2c(-c3ccc(CN4CCN(C)CC4)cc3)cn(C3CCC(O)CC3)c2n1` (centres undefined), for which the Potency was 15.1 µM (active) in test [1]; 1.64 µM (active) and 2.95 µM (active) in test [2]; 205 nM (active) and 332 nM (active) and 662 nM (active) in test [3].

Consider `O=C(Nc1c(-c2cccs2)nc2ccccn12)c1ccc(Cl)cc1`, for which the Potency in test [1] is 15.1 µM (active). Besides, the Potency result in test [2] and in test [3] was “inactive” in each case.

On to `COc1ccc(-c2cnc3ccc(NCc4ccc(S(N)(=O)=O)cc4)nn23)cc1OC`, for which the figures for the Potency in test [1], in test [2] and in test [3] were 6.74 µM (active), 9160 nM (active) and 7280 nM (active), respectively. Moreover, the activity in test [5] was -34.5%.

For the compound `COc1ccccc1NC(=O)OCC1CCN(C(=O)OC(C)(C)C)CC1`, the Potency result in test [1], in test [2] and in test [3] was “inactive” throughout.

In the case of `CCOCc1nc2c(N)nc3ccccc3c2n1CC(C)(C)O`, the Potency result in test [1] and in test [2] was “inactive” each time.
